# Experimental data from the supplement of paper PMC10849652.
# The full data set covers some 8,800 targets. This sample favours those with a hit. About 0.5% of all pairs of compound and target were hits. Values without a mark were called inactive.
# How the values were obtained:
# Assay in all cases: log2 fold change, soluble protein after heating vs DMSO (PISA); higher = thermal stabilisation; K562 lysate, 10 uM; active = over 0.2 and 3.5 SD of the protein, either way, in both replicates (recomputed)
# alvocidib = compound: CN1CC[C@H](c2c(O)cc(O)c3c(=O)cc(-c4ccccc4Cl)oc23)[C@H](O)C1 [alvocidib]
# Summary of the method: (§1)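 Soluble protein was defined as the supernatant remaining after 21,000xg for 90 min, following pooling of heated aliquots and adjustment to 0.5% NP-40 at 4°C. Before that, crude K562 extract at 1 mg/mL protein in PBS pH 7.4 with 1 mM MgCl2 was treated with 10 μM compound for 30 min and heated for 3 min across 48°C-58°C. Quantification used TMTpro 16plex LC-MS/MS with channel sums equalised, and values are log-two fold changes in thermal stability relative to solvent controls from duplicates.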
# Tubastatin A = compound: CN1CCc2c(c3ccccc3n2Cc2ccc(C(=O)NO)cc2)C1 [Tubastatin A]
# Summary of the method: as §1
# [1] = compound: CNC(=O)C1=CC=CC=C1NC2=NC(=NC=C2Cl)NC3=C(C=C(C=C3)N4CCOCC4)OC
# Summary of the method: as §1
# defactinib = compound: CNC(=O)c1ccc(Nc2ncc(C(F)(F)F)c(NCc3nccnc3N(C)S(C)(=O)=O)n2)cc1 [defactinib]
# Summary of the method: as §1
# [2] = compound: CNc1nc(-c2ccc3c(N)n[nH]c3c2)cc(N2C[C@@H](C(=O)NC3CCCCC3)CC[C@H]2C)n1
# Summary of the method: as §1
# encorafenib = compound: COC(=O)N[C@@H](C)CNc1nccc(-c2cn(C(C)C)nc2-c2cc(Cl)cc(NS(C)(=O)=O)c2F)n1 [encorafenib]
# Summary of the method: as §1
# [3] = compound: COC(=O)[C@H](CCSC)NC(=O)C1=C(C=C(C=C1)NC[C@H](CS)N)C2=CC=CC=C2
# Summary of the method: as §1
# alisertib = compound: COc1cc(Nc2ncc3c(n2)-c2ccc(Cl)cc2C(c2c(F)cccc2OC)=NC3)ccc1C(=O)O [alisertib]
# Summary of the method: as §1
# gefitinib = compound: COc1cc2ncnc(Nc3ccc(F)c(Cl)c3)c2cc1OCCCN1CCOCC1 [gefitinib]
# Summary of the method: as §1
# [4] = compound: COc1cc2nc(-c3cc(F)ccc3O)nc(N[C@@H]3CNC[C@H]3C(C)(C)O)c2cc1OC
# Summary of the method: as §1
# Chain of UniProt P57737 (P57737 whole entry, looked up): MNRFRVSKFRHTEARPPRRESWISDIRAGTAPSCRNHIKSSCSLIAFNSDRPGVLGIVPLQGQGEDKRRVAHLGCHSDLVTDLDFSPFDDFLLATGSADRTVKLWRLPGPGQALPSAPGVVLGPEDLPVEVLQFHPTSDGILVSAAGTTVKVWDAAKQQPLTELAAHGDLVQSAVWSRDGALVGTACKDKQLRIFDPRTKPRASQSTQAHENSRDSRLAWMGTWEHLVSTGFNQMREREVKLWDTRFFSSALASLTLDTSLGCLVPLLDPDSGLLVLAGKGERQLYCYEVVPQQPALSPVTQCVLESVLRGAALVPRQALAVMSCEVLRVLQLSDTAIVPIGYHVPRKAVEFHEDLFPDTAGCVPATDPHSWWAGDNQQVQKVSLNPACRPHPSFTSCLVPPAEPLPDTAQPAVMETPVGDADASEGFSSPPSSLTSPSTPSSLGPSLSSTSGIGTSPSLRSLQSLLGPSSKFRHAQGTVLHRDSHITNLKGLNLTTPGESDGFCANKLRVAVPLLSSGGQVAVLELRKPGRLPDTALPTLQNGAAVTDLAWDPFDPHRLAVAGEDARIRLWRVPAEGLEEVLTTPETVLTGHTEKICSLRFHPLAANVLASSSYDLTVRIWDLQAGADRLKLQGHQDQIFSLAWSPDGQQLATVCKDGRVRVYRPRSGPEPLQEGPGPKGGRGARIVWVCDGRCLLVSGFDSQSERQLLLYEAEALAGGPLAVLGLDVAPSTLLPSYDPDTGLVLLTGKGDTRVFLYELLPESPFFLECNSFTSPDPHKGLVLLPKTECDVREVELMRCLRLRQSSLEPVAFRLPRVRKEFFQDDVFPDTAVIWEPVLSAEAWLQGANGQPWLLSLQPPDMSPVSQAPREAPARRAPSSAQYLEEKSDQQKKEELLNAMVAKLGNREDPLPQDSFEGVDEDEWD
# Chain of UniProt O95628 (O95628 whole entry, looked up): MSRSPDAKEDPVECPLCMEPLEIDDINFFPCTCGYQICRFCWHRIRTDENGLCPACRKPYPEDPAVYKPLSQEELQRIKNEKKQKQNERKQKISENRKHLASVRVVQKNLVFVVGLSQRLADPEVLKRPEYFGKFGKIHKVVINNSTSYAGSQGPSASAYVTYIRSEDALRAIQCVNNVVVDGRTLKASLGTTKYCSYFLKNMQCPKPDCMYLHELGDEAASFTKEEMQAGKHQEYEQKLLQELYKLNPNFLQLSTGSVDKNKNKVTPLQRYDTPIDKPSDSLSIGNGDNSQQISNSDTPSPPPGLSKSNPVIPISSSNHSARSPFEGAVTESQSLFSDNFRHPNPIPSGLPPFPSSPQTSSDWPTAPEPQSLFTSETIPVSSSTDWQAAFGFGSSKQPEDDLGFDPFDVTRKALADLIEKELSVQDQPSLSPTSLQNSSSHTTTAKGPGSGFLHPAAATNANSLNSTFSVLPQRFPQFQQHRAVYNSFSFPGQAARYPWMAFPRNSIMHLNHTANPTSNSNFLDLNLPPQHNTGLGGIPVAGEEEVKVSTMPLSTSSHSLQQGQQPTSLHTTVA
# Chain of UniProt P51790 (P51790 whole entry, looked up): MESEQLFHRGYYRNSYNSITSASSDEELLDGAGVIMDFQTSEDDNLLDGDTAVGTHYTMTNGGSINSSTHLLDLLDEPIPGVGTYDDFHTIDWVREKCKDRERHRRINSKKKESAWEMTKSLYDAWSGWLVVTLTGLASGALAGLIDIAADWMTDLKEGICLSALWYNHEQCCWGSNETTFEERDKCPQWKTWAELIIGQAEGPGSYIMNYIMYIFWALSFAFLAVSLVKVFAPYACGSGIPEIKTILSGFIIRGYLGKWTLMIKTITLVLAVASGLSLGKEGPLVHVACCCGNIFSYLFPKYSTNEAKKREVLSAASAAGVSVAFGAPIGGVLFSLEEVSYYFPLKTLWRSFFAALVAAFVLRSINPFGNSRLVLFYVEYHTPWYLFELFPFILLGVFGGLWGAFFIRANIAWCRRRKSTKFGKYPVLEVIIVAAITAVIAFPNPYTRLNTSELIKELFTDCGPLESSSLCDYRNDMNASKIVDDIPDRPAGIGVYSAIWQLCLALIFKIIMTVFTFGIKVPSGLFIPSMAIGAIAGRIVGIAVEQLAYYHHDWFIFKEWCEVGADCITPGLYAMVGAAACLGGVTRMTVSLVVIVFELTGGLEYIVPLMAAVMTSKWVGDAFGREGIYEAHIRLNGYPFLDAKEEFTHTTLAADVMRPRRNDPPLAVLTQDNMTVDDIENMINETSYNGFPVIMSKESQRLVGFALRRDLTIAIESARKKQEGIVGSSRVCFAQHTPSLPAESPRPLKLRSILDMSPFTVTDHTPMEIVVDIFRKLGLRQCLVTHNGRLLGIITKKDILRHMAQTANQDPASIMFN
# Chain of UniProt P51530 (P51530 whole entry, looked up): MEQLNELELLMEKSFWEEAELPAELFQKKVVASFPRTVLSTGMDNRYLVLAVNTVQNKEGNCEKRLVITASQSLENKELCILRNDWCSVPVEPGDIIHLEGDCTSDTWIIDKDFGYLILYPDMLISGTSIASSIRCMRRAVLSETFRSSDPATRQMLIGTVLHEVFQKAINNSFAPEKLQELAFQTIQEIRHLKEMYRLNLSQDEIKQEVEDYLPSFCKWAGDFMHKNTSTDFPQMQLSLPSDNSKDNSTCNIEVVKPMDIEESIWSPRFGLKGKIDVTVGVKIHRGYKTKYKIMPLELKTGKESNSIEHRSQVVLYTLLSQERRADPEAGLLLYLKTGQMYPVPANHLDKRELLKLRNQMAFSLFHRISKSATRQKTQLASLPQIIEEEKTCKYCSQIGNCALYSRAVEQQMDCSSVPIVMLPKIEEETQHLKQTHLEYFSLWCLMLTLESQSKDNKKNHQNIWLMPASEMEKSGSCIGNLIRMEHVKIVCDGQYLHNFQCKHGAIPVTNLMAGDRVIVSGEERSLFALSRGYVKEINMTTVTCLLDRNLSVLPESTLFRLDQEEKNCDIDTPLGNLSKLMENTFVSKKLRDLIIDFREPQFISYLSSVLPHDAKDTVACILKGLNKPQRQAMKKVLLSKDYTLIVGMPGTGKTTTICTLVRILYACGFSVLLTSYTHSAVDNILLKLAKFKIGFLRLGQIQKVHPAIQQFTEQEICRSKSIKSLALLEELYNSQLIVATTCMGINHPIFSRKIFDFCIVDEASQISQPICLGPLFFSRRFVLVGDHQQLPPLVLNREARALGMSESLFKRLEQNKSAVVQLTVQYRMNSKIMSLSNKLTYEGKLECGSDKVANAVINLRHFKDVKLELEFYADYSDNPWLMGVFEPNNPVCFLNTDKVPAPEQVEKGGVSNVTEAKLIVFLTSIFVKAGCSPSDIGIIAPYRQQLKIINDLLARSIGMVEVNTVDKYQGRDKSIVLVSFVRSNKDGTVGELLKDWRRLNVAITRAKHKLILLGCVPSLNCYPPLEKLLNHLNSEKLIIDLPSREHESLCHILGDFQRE
# Chain of UniProt Q8WYQ5 (Q8WYQ5 whole entry, looked up): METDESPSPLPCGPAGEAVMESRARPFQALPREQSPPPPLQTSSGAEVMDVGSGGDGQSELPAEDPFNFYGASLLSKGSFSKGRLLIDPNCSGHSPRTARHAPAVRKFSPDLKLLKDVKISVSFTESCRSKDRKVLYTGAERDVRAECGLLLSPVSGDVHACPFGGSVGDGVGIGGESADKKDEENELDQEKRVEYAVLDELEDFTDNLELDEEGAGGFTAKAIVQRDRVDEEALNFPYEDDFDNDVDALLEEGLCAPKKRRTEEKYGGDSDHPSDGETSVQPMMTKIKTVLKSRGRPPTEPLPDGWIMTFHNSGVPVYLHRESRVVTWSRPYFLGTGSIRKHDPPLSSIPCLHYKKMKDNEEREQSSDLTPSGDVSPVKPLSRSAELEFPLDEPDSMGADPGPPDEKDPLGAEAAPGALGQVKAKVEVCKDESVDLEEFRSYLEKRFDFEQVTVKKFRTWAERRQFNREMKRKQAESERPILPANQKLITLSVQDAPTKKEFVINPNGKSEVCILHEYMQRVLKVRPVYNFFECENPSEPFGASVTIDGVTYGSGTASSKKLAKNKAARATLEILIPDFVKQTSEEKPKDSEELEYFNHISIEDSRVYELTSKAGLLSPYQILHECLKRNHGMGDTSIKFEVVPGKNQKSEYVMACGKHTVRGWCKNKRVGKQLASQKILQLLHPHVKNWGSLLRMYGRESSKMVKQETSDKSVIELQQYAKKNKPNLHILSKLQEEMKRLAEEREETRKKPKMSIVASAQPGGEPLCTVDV
# Chain of UniProt Q13948 (Q13948 whole entry, looked up): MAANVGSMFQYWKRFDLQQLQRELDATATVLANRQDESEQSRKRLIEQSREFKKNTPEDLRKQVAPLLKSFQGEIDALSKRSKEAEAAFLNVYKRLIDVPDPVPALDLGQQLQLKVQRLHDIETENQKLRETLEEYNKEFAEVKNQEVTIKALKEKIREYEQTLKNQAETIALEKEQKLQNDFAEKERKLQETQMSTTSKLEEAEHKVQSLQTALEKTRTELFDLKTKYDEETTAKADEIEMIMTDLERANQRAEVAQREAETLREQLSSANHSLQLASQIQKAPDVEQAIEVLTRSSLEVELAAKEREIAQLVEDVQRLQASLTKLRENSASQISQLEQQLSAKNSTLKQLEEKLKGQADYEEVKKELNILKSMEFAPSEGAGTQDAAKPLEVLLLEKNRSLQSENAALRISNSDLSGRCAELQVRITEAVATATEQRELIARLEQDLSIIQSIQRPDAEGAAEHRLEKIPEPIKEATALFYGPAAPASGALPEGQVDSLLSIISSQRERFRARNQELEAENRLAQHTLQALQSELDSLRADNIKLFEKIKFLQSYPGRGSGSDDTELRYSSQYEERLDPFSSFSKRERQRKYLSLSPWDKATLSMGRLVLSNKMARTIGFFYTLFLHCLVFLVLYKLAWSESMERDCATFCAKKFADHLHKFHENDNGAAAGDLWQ
# Chain of UniProt Q99828 (Q99828 whole entry, looked up): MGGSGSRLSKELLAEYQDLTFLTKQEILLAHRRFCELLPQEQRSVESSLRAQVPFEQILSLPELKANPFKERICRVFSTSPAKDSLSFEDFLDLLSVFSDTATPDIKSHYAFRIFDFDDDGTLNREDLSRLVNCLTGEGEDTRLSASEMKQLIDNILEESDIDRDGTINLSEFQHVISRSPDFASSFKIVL
Target,log2 fold change (alvocidib),log2 fold change (Tubastatin A),log2 fold change [1],log2 fold change (defactinib),log2 fold change [2],log2 fold change (encorafenib),log2 fold change [3],log2 fold change (alisertib),log2 fold change (gefitinib),log2 fold change [4]
CORO7 (UniProt P57737),0.001,0.011,-0.092,0.191,-0.05,-0.081,0.061,0.259,-0.062,–
DAZAP1 (UniProt Q96EP5),-0.027,0.042,-0.026,-0.039,0.058,-0.018,-0.045,0.009,0.034,-0.004
DAPK1 isoform 3 (UniProt P53355),0.085,0.001,0.322,-0.109,0.058,–,–,0.051,0.139,0.063
DFFB (UniProt O76075),-0.042,-0.007,-0.022,-0.033,-0.022,-0.012,0.015,-0.006,0.231 (active),0.011
DCP2 (UniProt Q8IU60),0.023,-0.195,-0.013,-0.045,0,0,-0.117,-0.02,0.041,0
CIB1 (UniProt Q99828),-0.003,-0.037,0.01,0.038,0.041,-0.001,-0.215,-0.031,-0.124,0.072
DIAPH1 (UniProt H9KV28),-0.039,0.032,0.036,0.012,–,0.054,0.213,-0.012,-0.005,0.026
DENND1B (UniProt Q6P3S1),0.074,0.152,-0.105,0.099,0.023,–,–,-0.146,-0.102,-0.226
CLCN3 (UniProt P51790),-0.03,-0.012,-0.042,-0.024,-0.194,0.05,0.003,0.005,0.029,-0.043
DNAH5 (UniProt Q8TE73),-0.189,0.073,-0.032,-0.014,-0.051,–,–,-0.029,0.052,-0.019
CNP (UniProt P09543),-0.005,-0.06,0.011,0.028,-0.03,0.02,-0.003,0.029,-0.025,0
DGCR8 (UniProt Q8WYQ5),0.009,-0.115,-0.009,-0.046,0.042,0.018,0.081,0.022,-0.034,0.027
DEF6 (UniProt Q9H4E7),-0.036,-0.154,0.027,-0.07,0.039,0.019,-0.002,0.097,-0.01,0.013
CUX1 isoform 2 (UniProt Q13948),-0.035,0.016,0.033,0.085,-0.028,0.067,-0.022,–,–,0.071
CNNM2 (UniProt Q9H8M5),-0.049,-0.105,0.007,0.065,-0.01,-0.048,0.033,–,–,-0.003
CNOT4 isoform 9 (UniProt O95628),-0.351,0.04,-0.087,-0.085,-0.047,0.037,0.003,–,–,0.002
DNA2 (UniProt P51530),-0.116,-0.15,-0.009,-0.039,-0.035,0.123,-0.098,-0.007,0.036,–
COASY isoform 2 (UniProt Q13057),0.015,-0.124,-0.003,0.064,-0.023,-0.012,0.032,0.023,-0.005,-0.025
"CLIP1, A0A3B3ITA2",-0.036,0.152,–,-0.077,–,–,–,–,–,–
CSNK1A1 isoform 3 (UniProt P48729),–,-0.138,–,–,0.068,–,–,–,–,–
DONSON (UniProt Q9NYP3),0.04,-0.079,0.069,–,0.005,–,–,-0.05,0.075,0.028
